From PubChem BioAssay AID540321 (Johns Hopkins Ion Channel Center, 2011) come the findings set out here.

Activity calls are given as the source filed them.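 How the source made its calls: active means Inhibition of the Kir2.1 potassium channel over 30% at some tested dose, plus a fitted dose response curve; inactive means no Kir2.1 inhibition at any dose, or no curve fitted.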

The target in the assay is Inward rectifier potassium channel 2 (Mus musculus) (UniProt P35561). Put plainly: off-target blockade of inward rectifier Kir2.1 – cell-based, FluxOR thallium flux, CRC round 2, selectivity assay for KCNK9 inhibitor project, SAR follow-up (AID 540321). As to conditions: Kir2.1-expressing cells; series mostly up to 30 µM; fluorescence ratio, lower = inhibition: at the top concentration.
Chain of Inward rectifier potassium channel 2 (Mus musculus) (P35561 whole entry, looked up): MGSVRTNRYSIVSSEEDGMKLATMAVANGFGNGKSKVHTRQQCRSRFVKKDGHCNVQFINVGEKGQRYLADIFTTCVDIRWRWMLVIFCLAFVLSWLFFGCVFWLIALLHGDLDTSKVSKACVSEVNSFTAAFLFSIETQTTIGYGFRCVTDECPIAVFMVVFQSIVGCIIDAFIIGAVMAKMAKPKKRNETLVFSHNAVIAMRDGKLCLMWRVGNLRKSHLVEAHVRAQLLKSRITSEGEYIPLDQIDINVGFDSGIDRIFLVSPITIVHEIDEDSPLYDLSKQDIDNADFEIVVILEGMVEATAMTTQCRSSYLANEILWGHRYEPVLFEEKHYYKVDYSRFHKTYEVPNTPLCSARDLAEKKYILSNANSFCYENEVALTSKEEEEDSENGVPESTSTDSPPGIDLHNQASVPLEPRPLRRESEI
In the case of `Cc1cccc(C(=O)Nc2cccc(NC(=O)c3ccco3)c2)c1`, the “fluorescence ratio, lower = inhibition” value is 1.75 (inactive). As to `CCOc1ccccc1NC(=O)c1cccc(NC(=O)c2ccc(C(F)(F)F)cc2)c1`, the “fluorescence ratio, lower = inhibition” value was 1.75 (inactive). With `CCOc1ccccc1NC(=O)c1cccc(NC(=O)C2CCCCC2)c1`, the “fluorescence ratio, lower = inhibition” value is 1.64 (inactive).

Consider `CCOc1ccccc1NC(=O)c1cccc(NC(=O)c2ccccc2)c1`, for which the “fluorescence ratio, lower = inhibition” value is 1.82 (inactive). Regarding `O=C(Nc1cccc(NC(=O)c2ccco2)c1)c1ccccc1`, the “fluorescence ratio, lower = inhibition” value was 1.68 (inactive). In the case of `O=C(Nc1cccc(NC(=O)c2cccnc2)c1)c1ccccc1`, the “fluorescence ratio, lower = inhibition” value was 1.57 (inactive). On the same count and under the same terms, with `Cc1cccc(C(=O)Nc2cccc(NC(=O)c3ccc(N(C)C)cc3)c2)c1` the figure was 1.77 (inactive); with `CC(C1CC2CCC1C2)n1c(-c2ccco2)n[nH]c1=S` (stereo not given), 1.39 (inactive); with `COc1cccc(-c2n[nH]c(=S)n2C(C)C2CC3CCC2C3)c1` (stereo not given), 1.64 (inactive). As for `CN(C)c1ccc(C(=O)Nc2cccc(NC(=O)c3ccccc3)c2)cc1`, the “fluorescence ratio, lower = inhibition” value was 1.47 (inactive). Regarding `Cc1cccc(C(=O)Nc2cccc(NC(=O)c3cccc(C)c3)c2)c1`, the “fluorescence ratio, lower = inhibition” value was 1.81 (inactive). Take `COc1ccccc1NC(=O)c1cccc(NC(=O)C2CCCCC2)c1`: the “fluorescence ratio, lower = inhibition” value is 1.61 (inactive). As for `CCOc1ccccc1NC(=O)c1cccc(NC(=O)CC2CCCC2)c1`, the “fluorescence ratio, lower = inhibition” value was 1.67 (inactive). On to `CC(C)n1c(-c2ccco2)n[nH]c1=S`, for which the “fluorescence ratio, lower = inhibition” value is 1.42 (inactive). On the same count and under the same terms, with `Cc1cccc(C(=O)Nc2cccc(NC(=O)c3ccccc3C(C)C)c2)c1` the figure was 1.66 (inactive); with `O=C(Nc1cccc(NC(=O)c2ccccc2)c1)c1ccccc1`, 1.63 (inactive); with `CCOc1ccccc1NC(=O)c1cccc(NC(=O)c2ccccc2C(F)(F)F)c1`, 1.79 (inactive). The same measure, in the same setting: to `COc1ccccc1C(=O)Nc1cccc(NC(=O)c2ccccc2OC)c1` belongs 1.38 (inactive); to `COc1ccccc1C(=O)Nc1cccc(NC(=O)c2ccccc2OC(F)(F)F)c1`, 1.79 (inactive); to `CCOc1ccccc1NC(=O)c1cccc(NC(=O)c2cccc(Cl)c2)c1`, 1.84 (inactive).

On to `CCOc1ccccc1NC(=O)c1cccc(NC(=O)c2ccccc2Cl)c1`, for which the “fluorescence ratio, lower = inhibition” value is 1.21 (inactive). Consider `COc1ccc(C(=O)Nc2cccc(NC(=O)c3ccccc3)c2)cc1`, for which the “fluorescence ratio, lower = inhibition” value is 1.37 (inactive). Consider `O=C(Nc1cccc(NC(=O)c2cccc(F)c2)c1)c1ccccc1`, for which the “fluorescence ratio, lower = inhibition” value is 1.62 (inactive). On the same count and under the same terms, to `O=C(Nc1cccc(NC(=O)c2ccccc2Cl)c1)c1ccccc1` belongs 1.36 (inactive); to `Cc1cccc(C(=O)Nc2cccc(NC(=O)c3cccc(Cl)c3)c2)c1`, 1.62 (inactive). On to `O=C(Nc1cccc(NC(=O)c2ccc(C(F)(F)F)cc2)c1)c1ccccc1`, for which the outcome was inactive. Turning to `CC(C1CC2CCC1C2)n1c(C2CCOC2)n[nH]c1=S` (stereo not given), the “fluorescence ratio, lower = inhibition” value is 1.79 (inactive). Same read-out and setting: with `CCOc1ccccc1NC(=O)c1cccc(NC(=O)c2cccc(C(F)(F)F)c2)c1` the figure was 1.69 (inactive).

As to `CCOc1ccccc1C(=O)Nc1cccc(NC(=O)c2ccccc2C(F)(F)F)c1`, the “fluorescence ratio, lower = inhibition” value is 1.97 (inactive). Regarding `CCOc1ccccc1NC(=O)c1cccc(NC(=O)C2CC2)c1`, the “fluorescence ratio, lower = inhibition” value is 1.76 (inactive). Turning to `O=C(Nc1cccc(NC(=O)c2ccccn2)c1)c1ccccc1`, the “fluorescence ratio, lower = inhibition” value is 1.67 (inactive). Consider `COc1ccccc1NC(=O)c1cccc(NC(=O)C2CCCC2)c1`, for which the “fluorescence ratio, lower = inhibition” value was 1.82 (inactive).

As to `Cc1cccc(C(=O)Nc2cccc(NC(=O)c3ccncc3)c2)c1`, the “fluorescence ratio, lower = inhibition” value is 1.68 (inactive). On the same count and under the same terms, with `CCOc1ccccc1NC(=O)c1cccc(NC(=O)c2ccc(OC)cc2)c1` the figure was 1.69 (inactive); with `CC(c1ccco1)n1c(-c2ccoc2)n[nH]c1=S` (stereo not given), 1.74 (inactive).
